Values without a mark were called inactive.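 Rule for the calls, unless noted: active = compounds whose dose series gives a full or clear partial fitted curve of increased nuclear translocation; inconclusive = weak partial curve or effect only at the top dose; inactive = no dose-dependent translocation response.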 Results filed as inconclusive are left out.

Tested on in the first assay: not listed separately
The assay is described as follows: Stat Signaling Pathway (AID 446; active = well fitted curve in either direction with a large enough effect, not every such curve was filed as active;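 note: ME-180 cervical cancer cells given 40 pM IL-6 alongside compound; SIE-controlled beta-lactamase reporter measured as 460/530 nm FRET emission ratio; % is set by controls: 0 for no effect and ±100 for the full control effect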). Conditions: ME-180 (cervical carcinoma) SIE beta-lactamase reporter, IL-6 stimulated, 5 h; at 17.2 µM (top of the series) unless noted. The method, boiled down:
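Emission at 460 and 530 nm (excitation 405 nm) reports SIE-controlled beta-lactamase in ME-180 cells. Cells received compound with 40 pM IL-6 for 5 hrs at 37 C; data scaled between 300 pM IL-6 and 125 nM JAK-inhibitor controls.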
Take `CCOC(=O)c1c(C)n(C)c2ccc(OC)c(NC(=O)CN3CCC4(CC3)OCCO4)c12`: the activity, negative = inhibition is 3.03%.

On to `COc1ccccc1C1CC(c2ccc(Cl)cc2)Nc2nc(N)nn21` (configuration not stated), for which the activity, negative = inhibition is -2.9%.

As for `CCCc1nc2n[nH]c(N)c2c2c1CCCC2`, the activity, negative = inhibition is 12.6%.

`COc1ccc2c(c1OC)C(=O)N1c3ccccc3SC21` (configuration not stated): the activity, negative = inhibition is -2.16%.

Turning to `Cc1nn(CC(=O)N2CCOCC2)c(=O)c2ccccc12`, the activity, negative = inhibition was 1.28%.

On to `CN(C)c1cccc2c(S(=O)(=O)N3CCOCC3)cccc12`, for which the activity, negative = inhibition was 7.43%.

Regarding `COc1ccccc1Nc1ncnc2c1cnn2-c1cccc(C)c1`, the activity, negative = inhibition is -6.58%.

In the case of `COc1ccc2nc(SCC(=O)O)nc(C)c2c1`, the activity, negative = inhibition is 3.73%.

For `Cc1cc(=O)oc(C)c1C(=O)Nc1ccc2nsnc2c1`, the activity, negative = inhibition is 8.13%.

In the case of `Cc1nc(Nc2ncc3c(n2)CCCC3=O)nc2ccccc12`, the activity, negative = inhibition was 0.527%.

Consider `Cc1ccc(N(CC(O)CN(C)C)S(=O)(=O)c2ccccc2)cc1` (configuration not stated), for which the activity, negative = inhibition was 1.04%.

As for `CCN(CC)CCNC(=O)c1c(C)oc2cc(Br)c(OC)cc12`, the activity, negative = inhibition was -1.1%.

In the case of `CC(O)c1n(C)c(Cl)c[n+]1C` (configuration not stated), the activity, negative = inhibition is -4.96%.

Consider `CCOC(=O)c1n[nH]c2ccccc12`, for which the activity, negative = inhibition was -6.98%.

Turning to `CCC1SC(N)=NC1=O` (configuration not stated), the activity, negative = inhibition is -1.83%.

On to `Cc1ccc(C(=O)NCC(C)(C)O)cc1`, for which the activity, negative = inhibition was 12.1%.

With `CC(=O)C(=[N+]=[N-])C(=O)NCc1ccccc1`, the activity, negative = inhibition is 1.88%.

As to `CCn1c(SCC(=O)Nc2ccccc2C(=O)OC)nnc1-c1ccc(N)cc1`, the activity, negative = inhibition was 0.432%.

`Nc1nnnn1/N=C/c1cccc(Oc2ccccc2)c1`: the activity, negative = inhibition was 10.9%.

Turning to `CCCC1C2C(=O)N(c3ccccc3OC)C(=O)C2ON1c1ccccc1` (configuration not stated), the activity, negative = inhibition is 0.927%.

Turning to `COc1ccc(OC)c(C2=Nn3c(nnc3C3CCCCC3)SC2)c1`, the activity, negative = inhibition is -1.6%.

Take `COc1ccccc1C(=O)Nc1cc(Cl)ccc1O`: the activity, negative = inhibition is -4.42%.

The target in a further assay is Glucocorticoid receptor (Homo sapiens) (UniProt P04150). The assay is described as follows: GR-GFP Redistribution (AID 450). Note: potency is the fitted concentration of half-maximal effect. Conditions: U2OS GR-GFP nuclear translocation, laser cytometry, 2 h; series mostly up to 20.6 µM.
Glucocorticoid receptor (Homo sapiens), sequence (P04150 whole entry, looked up): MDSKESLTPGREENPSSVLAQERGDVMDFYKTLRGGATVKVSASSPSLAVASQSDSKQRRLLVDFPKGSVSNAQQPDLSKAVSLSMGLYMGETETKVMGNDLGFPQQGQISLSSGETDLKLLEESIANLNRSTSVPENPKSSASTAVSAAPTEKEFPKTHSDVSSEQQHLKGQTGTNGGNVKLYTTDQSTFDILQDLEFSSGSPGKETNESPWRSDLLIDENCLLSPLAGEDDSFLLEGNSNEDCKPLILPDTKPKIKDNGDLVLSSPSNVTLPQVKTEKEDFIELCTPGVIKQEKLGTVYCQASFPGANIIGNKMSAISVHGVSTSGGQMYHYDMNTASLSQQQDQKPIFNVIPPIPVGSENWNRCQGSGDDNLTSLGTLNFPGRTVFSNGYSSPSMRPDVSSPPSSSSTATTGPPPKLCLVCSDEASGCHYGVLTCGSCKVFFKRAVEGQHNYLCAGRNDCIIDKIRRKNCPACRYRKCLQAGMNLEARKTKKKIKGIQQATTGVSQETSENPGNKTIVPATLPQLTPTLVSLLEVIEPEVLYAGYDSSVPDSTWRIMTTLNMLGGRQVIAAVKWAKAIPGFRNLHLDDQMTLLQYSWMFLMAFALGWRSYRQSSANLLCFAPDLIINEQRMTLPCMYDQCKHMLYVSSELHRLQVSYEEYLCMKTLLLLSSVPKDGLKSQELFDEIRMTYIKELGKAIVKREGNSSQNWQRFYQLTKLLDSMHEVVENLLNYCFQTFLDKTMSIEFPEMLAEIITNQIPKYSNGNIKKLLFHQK
For `COc1ccc(OC(=O)c2cc3ccccc3o2)cc1`, the Potency was over 20.6 µM.

Regarding `Cc1ccc(C)c(OCc2nnc(NC(=O)c3ccco3)s2)c1`, the Potency is over 20.6 µM.

In the case of `FC(F)(F)c1cccc(-n2cccc2/C=N/n2cnnc2)c1`, the Potency is over 20.6 µM.

As to `CC1(C)Cc2[nH]c(=S)c(C#N)cc2CO1`, the Potency is over 20.6 µM.

Take `Cc1cc(C)n(C(=O)CNC(=O)c2cccs2)n1`: the Potency is over 20.6 µM.

With `CC1(C)CC(=O)C2=C(C1)N(CC1CCCO1)C(=O)C2(O)C(F)(F)F` (configuration not stated), the Potency was over 20.6 µM.

With `CCN(CC)CCCN1C(=O)C(=O)/C(=C(/O)c2ccccc2)C1c1ccccn1` (configuration not stated), the Potency was over 20.6 µM.

On to `COCCCN1C(=O)C(O)=C(C(=O)c2ccco2)C1c1ccc(Br)cc1` (configuration not stated), for which the Potency was over 20.6 µM.

`Cc1cc(C)c2nc(SCCC#N)nc(C)c2c1`: the Potency is over 20.6 µM.

Take `COC(=O)c1ccc(=O)n(Cc2ccco2)c1`: the Potency was over 20.6 µM.

As for `COc1cccc(C(=O)N2CCN(Cc3ccccn3)CC2)c1OC`, the Potency is over 20.6 µM.

Turning to `CSc1nnc2n(C3CCCCC3)c(=O)c3c4c(sc3n12)CCCC4`, the Potency is over 20.6 µM.

Take `Cc1cc(C)nc(CC(N)=O)n1`: the Potency is over 20.6 µM.

Consider `O=C(c1coc(=O)c(Br)c1)N1CCOCC1`, for which the Potency is over 20.6 µM.

Turning to `CCC(=NC(CC)CO)C1=C(O)CC(C)(C)CC1=O` (configuration not stated), the Potency was over 20.6 µM.

Take `O=C(O)C1CSCN1S(=O)(=O)c1cccc2nsnc12` (configuration not stated): the Potency is over 20.6 µM.

With `CCOC(=O)c1ccc(-n2c(=O)[nH]c3ccccc3c2=O)cc1`, the Potency is over 20.6 µM.

With `Cc1nnc(SCC(=O)N2CCC(C(N)=O)CC2)s1`, the Potency was over 20.6 µM.

Take `CCOC(=O)c1c(C)n(C)c2ccc(OC)c(NC(=O)CN3CCC4(CC3)OCCO4)c12`: the Potency is over 20.6 µM.

As to `COc1ccccc1C1CC(c2ccc(Cl)cc2)Nc2nc(N)nn21` (configuration not stated), the Potency is over 20.6 µM.

For `CCCc1nc2n[nH]c(N)c2c2c1CCCC2`, the Potency is over 20.6 µM.

In the case of `COc1ccc2c(c1OC)C(=O)N1c3ccccc3SC21` (configuration not stated), the Potency is over 20.6 µM.

Turning to `Cc1nn(CC(=O)N2CCOCC2)c(=O)c2ccccc12`, the Potency is over 20.6 µM.

In the case of `CN(C)c1cccc2c(S(=O)(=O)N3CCOCC3)cccc12`, the Potency is over 20.6 µM.

With `COc1ccccc1Nc1ncnc2c1cnn2-c1cccc(C)c1`, the Potency is over 20.6 µM.

Regarding `COc1ccc2nc(SCC(=O)O)nc(C)c2c1`, the Potency is over 20.6 µM.

With `Cc1cc(=O)oc(C)c1C(=O)Nc1ccc2nsnc2c1`, the Potency is over 20.6 µM.

`Cc1nc(Nc2ncc3c(n2)CCCC3=O)nc2ccccc12`: the Potency is over 20.6 µM.

With `Cc1ccc(N(CC(O)CN(C)C)S(=O)(=O)c2ccccc2)cc1` (configuration not stated), the Potency was over 20.6 µM.

Regarding `CCN(CC)CCNC(=O)c1c(C)oc2cc(Br)c(OC)cc12`, the Potency is over 20.6 µM.

As for `CC(O)c1n(C)c(Cl)c[n+]1C` (configuration not stated), the Potency was over 20.6 µM.

Take `CCOC(=O)c1n[nH]c2ccccc12`: the Potency was over 20.6 µM.

Take `CCC1SC(N)=NC1=O` (configuration not stated): the Potency was over 20.6 µM.

As to `Cc1ccc(C(=O)NCC(C)(C)O)cc1`, the Potency is over 20.6 µM.

Take `CC(=O)C(=[N+]=[N-])C(=O)NCc1ccccc1`: the Potency was over 20.6 µM.

In the case of `CCn1c(SCC(=O)Nc2ccccc2C(=O)OC)nnc1-c1ccc(N)cc1`, the Potency was over 20.6 µM.

As to `Nc1nnnn1/N=C/c1cccc(Oc2ccccc2)c1`, the Potency is over 20.6 µM.

Consider `CCCC1C2C(=O)N(c3ccccc3OC)C(=O)C2ON1c1ccccc1` (configuration not stated), for which the Potency was over 20.6 µM.

For `COc1ccc(OC)c(C2=Nn3c(nnc3C3CCCCC3)SC2)c1`, the Potency was over 20.6 µM.

On to `COc1ccccc1C(=O)Nc1cc(Cl)ccc1O`, for which the Potency was over 20.6 µM.

The values above are taken from PubChem BioAssay (NCATS).
